# Screening data as filed in PubChem BioAssay.
# Tb PYK inh – blocks Trypanosoma brucei pyruvate kinase; hit rate 0.12% among 410,000; Potency, µM (top dose mostly 76.8 µM), inactives show at the top dose activity, negative = inhibition, most hits filed as inhibitors; TbPYK enzyme, Kinase-Glo Plus ATP luminescence, 45 min; further: on the % scale 0 is the no-effect control and ±100 the full control effect; nearly all actives have a fitted effect of over 50% in size
#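 Screened from lowest to highest concentration, compounds were pinned into TbPYK/substrate mixtures, and ADP (130 uM final) was added. Plates sat at room temperature for 45 min prior to Kinase-Glo Plus detection by luminescence.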
# RE007 growth inh – less growth of the S. pombe RE007 Vpr strain; hit rate 0.21% among 360,000; S. pombe RE007 Vpr strain, BacTiter-Glo ATP luminescence, 24 h; Potency, µM (series often up to 92.2 µM), inactives show at the top dose activity change, negative = less growth, hits mostly inhibitors; AID 651644; active means well fitted falling curve with a large enough effect; inconclusive means small, poorly fitted or top-dose-only effect; inactive means no such curve, though single readings can be large or run the other way; further: on the % scale 0 is the no-effect control and ±100 the full control effect; nearly all actives have a fitted effect of over 50% in size
#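 Fission yeast strain RE007, carrying one chromosomally integrated HIV-1 vpr copy, was seeded at OD 0.01 in PMG+AL medium with 23 nL pinned compound. After 24 h at 30 °C and 99% humidity, viability was read by BacTiter-Glo luminescence.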
# NS1 inh – influenza NS1 inhibition | Potency, µM (series often up to 46.1 µM), for the others: at the highest dose activity, positive = more growth | hit rate 0.4% among 270,000 | AID 2326; calls by dose curve; further: actives are rising curves; nearly all actives have a fitted effect of over 50% in size
#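 Recovery from NS1-induced slow growth read by OD600 in budding yeast switched to galactose assay medium (pH 6.0, -URA) at 1:100 dilution. Compound 23 nl per well; the matching strain lacking NS1 serves as control.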
# Giardia FBPA inh – blocks Giardia fructose-bisphosphate aldolase activity; A8B2U2; purified Giardia FBPA; Potency, µM (doses to about 59.6 µM), without a hit: at the highest dose activity, negative = inhibition, hits mostly inhibitors; hit rate 0.71% among 290,000; AID 2451; further: on the % scale 0 is the no-effect control and ±100 the full control effect; nearly all actives have a fitted effect of over 55% in size
# Target sequence (A8B2U2 whole entry, looked up): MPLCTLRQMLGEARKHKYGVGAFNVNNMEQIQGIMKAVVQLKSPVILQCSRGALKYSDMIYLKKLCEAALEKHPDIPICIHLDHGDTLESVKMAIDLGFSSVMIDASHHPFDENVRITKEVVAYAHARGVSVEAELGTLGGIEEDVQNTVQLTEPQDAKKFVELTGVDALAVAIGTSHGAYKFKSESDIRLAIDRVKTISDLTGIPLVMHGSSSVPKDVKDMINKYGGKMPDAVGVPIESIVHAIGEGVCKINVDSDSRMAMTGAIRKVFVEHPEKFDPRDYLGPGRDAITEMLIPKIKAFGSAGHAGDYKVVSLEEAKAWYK
#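 40 nM FBPA preincubated 10 min at RT with compound (up to 57.5 uM final), then substrate plus GAPDH/TPI/NAD/arsenate coupling and diaphorase/resazurin added. Fluorescence read after 20 min at RT, 525/598 nm.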
# LmPK inhibitor – blocks Leishmania mexicana pyruvate kinase activity; hit rate 0.37% among 290,000; Q27686; Potency, µM (titrated, usually from 57.5 µM), inactives show at the top dose activity change, negative = inhibition, usual class: inhibitors; purified LmPK, Kinase-Glo ATP luminescence, 1 h; further: on the % scale 0 is the no-effect control and ±100 the full control effect
#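 ATP generated from ADP (0.1 mM) and PEP (0.5 mM) by 0.1 nM LmPK over 1 h at room temperature (pH 7.2 imidazole buffer) was detected by coupled luciferase luminescence. Values were normalized to uninhibited and no-enzyme wells.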
# Sm TGR inh – blocks Schistosoma mansoni thioredoxin glutathione reductase; Q962Y6; purified TGR, DTNB reduction, TNB absorbance 405 nm; Potency, µM (highest dose often 114 µM), inactives show at the top dose activity change, negative = inhibition, actives largely listed as inhibitors; hit rate 3% among 360,000; AID 485364; further: on the % scale 0 is the no-effect control and ±100 the full control effect; nearly all actives have a fitted effect of over 60% in size
#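 First, TGR (20 nM dispensed) and NADPH were mixed with compound. Second, a 15 min room-temperature incubation followed. Third, further NADPH and then DTNB were added to start the reaction. Finally, TNB absorbance was monitored kinetically.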
# Starred values were filed as active, the others as inactive; ? = inconclusive; nt = no result shown; [ ] = another dose, or the depositor's remark. Compounds with a hit are over-represented: about 3.5% of the library has one in this group of screens. Unless noted, the call rests on the fitted dose curve; in most records, active means well fitted curve in the direction sought with a large enough effect; inconclusive means small, poorly fitted or top-dose-only effect, or another doubt; inactive means no such curve, though single readings can be large; an effect the other way counts as inactive or inconclusive. Potency means the concentration at half of the fitted maximal effect.
SMILES,Tb PYK inh,RE007 growth inh,NS1 inh,Giardia FBPA inh,LmPK inhibitor,Sm TGR inh
C#CCNC(=O)C1=C[C@@H](C2CCCCC2)C[C@@H](OCCCCO)O1,1%,22%,0%,-29%,10%,13µM*
O=C1NC(=O)N(Cc2ccco2)C(=O)/C1=C/C=C/c1ccco1,-14%,10%,14%,1%,2%,2µM*
O=C(OCc1ccc(F)cc1)c1ccc2c(c1)-c1ccccc1C2=O,-11%,-6%,-5%,nt,3%,-14%
Cc1c(Cl)cccc1-n1c(-c2cccnc2)n[nH]c1=S,7.1µM*,-9%,12%,-9%,?,-1%
COc1ccc(-c2nc(-c3cccs3)no2)cc1,-24%,-27%,-9%,0%,16µM*,1%
Cc1c(C(=O)N2CCN(Cc3ccc4c(c3)OCO4)CC2)sc2ncnc(N3CCN(c4ccccc4F)CC3)c12,11%,-17%,-16%,nt,-7%,-5%
CC(=O)C(Sc1nn(C)c(=S)s1)C(=O)Nc1ccccc1 (stereo not given),32µM*,?,-5%,?,14%,25µM*
N#C/C(=C\c1ccco1)Sc1nc2ccccc2s1,1%,-6%,-8%,-17%,12%,40µM*
Cc1ccccc1CN1C(=O)CS/C1=N/N=C/c1ccco1,0%,-8%,1%,-15%,5%,11µM*
COc1ccccc1NC(=O)c1ccc([N+](=O)[O-])o1,3%,?,nt,nt,nt,nt
Cc1nonc1CN(C)C(=O)CC1C(=O)NCCN1Cc1c(F)cccc1Cl (stereo not given),-9%,-3%,3%,3%,2%,5%
O=c1c(C(c2ccc(Br)cc2)c2c(O)nc3n(c2=O)CCCS3)c(O)nc2n1CCCS2,-2%,-14%,4%,8%,3%,2µM*
Cc1ccc(C(=O)N/C(=C/c2ccco2)C(=O)NCC2CCCO2)cc1 (stereo not given),-3%,-1%,-1%,0%,-1%,-19%
N=C1S/C(=C\c2ccco2)C(=O)N1c1nccs1,-6%,-10%,nt,-18%,-4%,22µM*
O=c1cc(O)c2sc(Nc3ccc(Cl)c(F)c3)nc2[nH]1,-8%,-13%,13%,-20%,5%,0%
CCN(c1cccc(C)c1)C1C(=O)c2ccccc2N1C(C)=O (stereo not given),-6%,1%,-2%,?,0%,22µM*
CC(CCc1ccco1)NC(=O)Cn1ncc2c1-c1ccccc1OC2 (stereo not given),-7%,-1%,5%,-3%,0%,50µM*
Cc1ccc(N2C(=O)C3C(C2=O)N2C(c4cccs4)C4C(=O)N(c5ccc(C)cc5)C(=O)C4N2C3c2cccs2)cc1 (stereo not given),1%,19%,2.5µM*,-1%,0%,-3%
O=C1C(Cl)=C(NCCc2ccccc2)C(=O)N1CCc1ccccc1,9%,-15%,10%,7%,4%,-3%
COC(=O)c1ccccc1NC(=O)C1CCN(C(=O)N2CC(C)Oc3ccccc32)CC1 (stereo not given),2%,nt,nt,nt,nt,1%
O=C(CCN1CCOCC1)c1ccc(N2CCCCC2)cc1,-8%,?,nt,nt,nt,14µM*
COc1cc(C=C2C(=O)NC(=O)NC2=O)ccc1OS(=O)(=O)c1ccccc1[N+](=O)[O-],-26%,-17%,15%,-26%,9%,2.8µM*
CCOC(=O)N/N=C1/C[C@@H](O)[C@@H](O)[C@@H]2[C@@H]3C(=O)N(C4CCCCC4)C(=O)[C@H]3CC[C@@H]12,nt,nt,nt,2%[12.9 µM],nt,nt
COc1c(-c2ccc(O)c(O)c2)oc2cc(O)cc(O)c2c1=O,-11%,-11%,-2%,-23%,-2%,28µM*
COc1ccccc1CNS(=O)(=O)c1ccc2c(c1)CC(C)N2C(C)=O (stereo not given),-2%,nt,nt,nt,nt,0%
SMILES,Tb PYK inh,RE007 growth inh,NS1 inh,Giardia FBPA inh,LmPK inhibitor,Sm TGR inh
COc1ccc(/C=C/c2nc3ccccc3n2C)cc1,?,32µM*,nt,?,18µM*,?
COc1cc([N+](=O)[O-])ccc1NC(=O)N1CCCCCC1,7%,-17%,10%,nt,-12%,32µM*
CCOc1cc(C(c2c(C)[nH][nH]c2=O)c2c(C)[nH][nH]c2=O)cc([N+](=O)[O-])c1O,3%,6%,4%,-22%,5%,-28%
CC(C)NC1=C(Cl)C(=O)c2ccccc2C1=O,-5%,?,-85%,?,-8%,28µM*
O=c1c2cn[nH]c2[nH]c(=S)n1-c1ccccc1,?,-9%,8%,?,?,-8%
CSc1nc(SCCO)c2sc3nc(-c4ccco4)c4c(c3c2n1)CC(C)(C)OC4,13%,-24%,1%,-11%,-1%,2.5µM*
COc1cccc(CNC(=O)c2ccc(CS(=O)Cc3ccccc3Cl)o2)c1 (stereo not given),7%,8%,nt,nt,nt,nt
CN(C)c1ccc(CN(C(=O)C2COc3ccccc3O2)C2CCS(=O)(=O)C2)cc1 (stereo not given),5%,9%,19%,-11%,5%,20µM*
COc1ccc(C2NC(=S)N3C(c4ccc(OC)c(OC)c4)NC(=S)N23)cc1OC (stereo not given),-5%,nt,nt,nt,nt,nt
COc1cc(/C=N/NC(N)=O)ccc1OC(=O)c1ccc(C)cc1,nt,nt,2%,4%,4%,-25%
O=S1(=O)C=C(Sc2nnc(-c3ccccc3)o2)c2ccccc21,?,10µM*,-143%,-4%,0%,0.5µM*
CCn1c(/C=C/c2ccccc2)nc2ccccc21,-7%,?,-32%,-15%,22µM*,10%
COc1ccccc1CN(C)CC(=O)Nc1cccc2ccccc12,-5%,5%,-10%,1%,3%,-4%
COCCCN=C(c1ccco1)n1c(=S)nc(-c2ccco2)n(CCCOC)c1=S,-12%,-12%,-32%,?,0%,20µM*
O=C(/C=C/c1cc(Br)ccc1O)c1ccco1,-23%,?,-93%,-5%,-2%,14µM*
CCn1cc(C(=O)NCc2ccc(Cl)cc2)c(=O)c2cc(S(=O)(=O)N(C)C3CCCCC3)ccc21,1%,nt,nt,nt,nt,10%
CC1CN(C(=O)c2ccc(COc3ccc4ccccc4c3)o2)CC(C)O1 (stereo not given),0%,-11%,-6%,-20%,2%,32µM*
COc1ccccc1C1Nc2c(sc3nc(C)cc(C)c23)C(=O)N1c1ccccc1 (stereo not given),-7%,nt,nt,nt,nt,-2%
Nc1nc(-c2ccc(-n3nncc3-c3ccco3)cc2)cs1,-13%,5%,-1%,5%,0%,-16%
CSc1ncnc2nc[nH]c12,nt,nt,-24%,nt,nt,nt
CCOC(=O)C1=C(C)N(C)C(C)=C(C(=O)OCC)C1c1cccnc1,0%,18%,-14%,16%,-2%,-11%
O=C1CC(SCCO)C(=O)N1c1ccccc1 (stereo not given),-3%,3%,7%,0%,-14%,-5%
O=C(NCc1ccc(Cl)cc1)c1ccc(CNS(=O)(=O)c2ccc(F)cc2)cc1,1%,nt,nt,nt,nt,12%
